Each structure is given as a SMILES string. Inconclusive results are not listed. Activity calls are given as the source filed them. Calls come from the whole dose curve; as a rule, active = well fitted activation curve with a large enough effect in the signal ratio, with a control signal flat (not every such curve was filed as active); inconclusive = small, poorly fitted or top-dose-only effect, or effect the other way, or a change in a side signal; inactive = flat fitted curve, though single readings scatter; the % refers to the signal ratio.
Potency is the fitted concentration of half-maximal effect.

This test in a line: qHTS Assay for Identification of Small Molecule Agonists for Hypoxia Response Element Signaling Pathway (AID 914). For activation: % of control where 0% means no effect. The following applies: ME-180 (cervical carcinoma) HRE-bla reporter, beta-lactamase ratio, CoCl2, 17 h; activation: active compounds read high. An excerpt:
NIH Molecular Libraries Screening Centers Network [MLSCN]
NIH Chemical Genomics Center [NCGC]
Hypoxia-inducible factor-1 (HIF-1) is the major hypoxia-regulated transcription factor that controls cellular responses to low oxygen concentration. HIF-1 is composed of two subunits: hypoxia responsive HIF-1 alpha and constitutively expressed HIF-1 beta, which is also known as aryl hydrocarbon receptor nuclear translocator. During hypoxic conditions, HIF-1 alpha heterodimerizes with HIF-1 beta and translocates into the nucleus where the HIF-1 complex binds to the hypoxia-response element (HRE) and activates expression of target genes such as VEGF (vascular endothelial growth factor). HIF-1 alpha protein levels are elevated in many solid tumors, including those of the cervix and brain. Within tumors, cells that are the greatest distance from blood vessels and therefore the most hypoxic express the highest levels of HIF-1 alpha. Therapeutic blockade of the HIF-1 signaling pathway in cancer cells therefore provides an attractive strategy for development of anticancer drugs.
Using a beta-lactamase reporter-gene under control of the hypoxia response element, a cell-based assay [CellSensor(TM) HRE-bla ME-180 developed by Invitrogen Corp.] was used to measure hypoxia-induced signaling. Library compounds were measured for their ability to positively modulate the action of EC50 CoCl2 on reporter gene activity. Compounds were screened in a titration series in 1536-well format. Positive modulators were identified based on the AC50 values derived from the screening data.
NCGC Assay Protocol Summary:
2500 cells/5uL in Opti-MEM medium containing 0.5% dialyzed FBS, 0.1 mM NEAA, 1 mM sodium pyruvate and 10 mM HEPES was dispensed into 1536-well plates and cells were cultured at 37 degrees Celsius overnight. Next day 23 nL of compounds or DMSO were delivered to each well using a pin tool, and 1uL of EC50 level of CoCl2, or EC100 level of CoCl2, or assay medium was added. And then the plates were incubated at 37 degrees Celsius for 17 hours. 1 uL of CCF4-dye mixture was added to each well. After incubated at room temperature for 2.5 hours the plates were measured on an EnVision plate reader at Excitation 405nm, Emission1=460nm and Emission 2=530nm. The %Activity was determined from the ratio of 460nm/530nm.
For the molecule `CCOC(=O)NC(Nc1sc2c(c1C(=O)OC)CCN(C)C2)(C(F)(F)F)C(F)(F)F`, the activation is 6.5% (inactive).

Take `Cc1cc(-c2cc(-c3ccc(Cl)cc3)nc(N)c2C#N)co1`: the Potency is 7.94 µM (active).

In the case of `COc1ccc(C2C(C(C)=O)=C(O)C(=O)N2c2nccs2)cc1OC` (stereo not given), the activation was -13.7% (inactive).

As for `COc1ccc(CCCNC(=O)CC#N)cc1OC`, the activation is 5.59% (inactive).

In the case of `CCOc1ccc(NC(=O)CSC2=C(C#N)C(c3ccc4c(c3)OCO4)CC(=O)N2)cc1` (stereo not given), the activation is -0.0576% (inactive).

In the case of `COc1cc(-c2cc(C(F)(F)F)n3ncc(C(=O)O)c3n2)cc(OC)c1OC`, the activation is 13.9% (inactive).

Take `C=CC(O)Cc1c(C)n[nH]c1C` (stereo not given): the activation was 4.5% (inactive).

As for `Cc1ccc(S(=O)(=O)c2cc3c(=O)n4ccccc4nc3n(C)c2=N)cc1`, the Potency was 7.94 µM (active).

On to `C=CCn1c(N)c(C(=O)Nc2ccccc2)c2nc3ccccc3nc21`, for which the Potency is 5.01 µM (active).

In the case of `O=C1CSC(=Nc2ccc(O)cc2)N1c1ccc(O)cc1`, the activation is -9.31% (inactive).

For `CCN1CCN(c2nc3c(C)cccn3c(=O)c2/C=C(\C#N)S(=O)(=O)c2ccccc2)CC1`, the activation is 5.25% (inactive).

As for `COc1ccc(C2CC(=O)c3sc(N)nc3C2)cc1` (stereo not given), the activation is -11% (inactive).

`COCCCNc1nc2c(c(=O)[nH]c(=O)n2C)n1CC(O)COc1ccccc1` (stereo not given): the activation is -6.56% (inactive).

Regarding `CC(C)COC(=O)CCNc1n[nH]c(=O)[nH]c1=O`, the activation is -10.2% (inactive).

Consider `CCOc1ccc(/C(O)=C2/C(=O)C(=O)N(CCN(C)C)C2c2ccccc2)cc1Cl` (stereo not given), for which the activation was 2.13% (inactive).

In the case of `C=CCn1c(=N)c(C(=O)OCC)cc2c(=O)n3cccc(C)c3nc21`, the Potency was 10 µM (active).

Take `CCOC(=O)c1c(-c2cccs2)csc1NC(=O)c1ccncc1`: the Potency is 6.31 µM (active).

`O=C1C2ON(c3ccccc3)C(c3cccnc3)C2C(=O)N1Cc1ccccc1` (stereo not given): the activation was 1.83% (inactive).

As to `Cc1cc(C)n(C(=O)CN2C(=O)CCC2=O)n1`, the activation is 6.68% (inactive).

On to `CCC(=O)Nc1c(C#N)c2nc3ccccc3nc2n1C1CCCCC1`, for which the Potency is 10 µM (active).

For `OC[C@@H]1O[C@@H](n2cnc3cncnc32)[C@@H](O)[C@H]1O`, the activation was 4.26% (inactive).

`COC(=O)c1[nH]c(C)c(/C(O)=C2\C(=O)C(=O)N(CCN3CCOCC3)C2c2ccccc2OC)c1C` (stereo not given): the activation was 0.0679% (inactive).

For the molecule `COc1ccc(CNC(=O)c2c(C)cc(=O)oc2C)cc1OC`, the activation was 12.6% (inactive).

For `CNc1nc(C)c(C#N)cc1C(C)=O`, the activation is 6.97% (inactive).

Take `N#CC1=C(SCC(=O)c2ccccc2)NC2=C(C(=O)CCC2)C1c1ccco1` (stereo not given): the Potency was 10 µM (active).

On to `CCC(=O)N(Cc1cccs1)C1CCOC(C)(C)C1` (stereo not given), for which the activation was -1.46% (inactive).

As for `COCCNC(=O)c1c(N)n(CCC2=CCCCC2)c2nc3ccccc3nc12`, the Potency is 10 µM (active).

As to `COc1ccc2c(c1)CN([C@H](C)[C@@H]1CC[C@@H]3[C@H]4CC[C@H]5C[C@@H](O)CC[C@@]5(C)[C@H]4CC[C@]31C)CO2`, the activation is 15.9% (inactive).

Turning to `CCCN(CCC)c1nc2ccccc2nc1C(C#N)C(=O)OC(C)COC` (stereo not given), the activation was -6.34% (inactive).

As for `COC(=O)[C@H]1CCCN1C(=O)Nc1cccc(Oc2c(F)c(F)c(F)c(F)c2F)c1`, the activation was -9.38% (inactive).

Take `C=CCc1cccc(/C=N/c2ncn[nH]2)c1O`: the activation is 26.2% (inactive).

Turning to `CCCCOc1ccc(C(=O)Nc2ccc(N3CCN(C(C)=O)CC3)cc2)cc1`, the Potency is 2.51 µM (active).

Consider `CCc1cc(=O)oc2c(CN3CCCC3)c(O)c(Cl)cc12`, for which the Potency is 7.94 µM (active).

Consider `O=C(NC1CCS(=O)(=O)C1)c1c(NC(=O)C2COc3ccccc3O2)sc2c1CCCC2` (stereo not given), for which the Potency was 5.01 µM (active).

`CCOc1ccc(NC(=O)c2nn(C)cc2Br)cc1`: the activation was 5.55% (inactive).

In the case of `CC(C)COc1ccc(C(=O)NC(CC(C)C)C(=O)O)cc1` (stereo not given), the activation is 11.5% (inactive).

For `Cc1ccc(CNC(=O)c2cc3c(=O)n4ccccc4nc3n(CC3CCCO3)c2=N)cc1` (stereo not given), the Potency was 7.94 µM (active).

Regarding `Cc1cc(C)nc(N(C#N)CN2C(=O)c3ccccc3C2=O)n1`, the activation was 12.2% (inactive).

With `CN1C(=O)c2ccc(N(C)C)cc2C1=O`, the activation is 14.5% (inactive).

As for `CC1=CC(c2ccccc2)n2nc(N3C(=O)C4CC=CCC4C3=O)nc2N1` (stereo not given), the activation is 6.95% (inactive).
